The structures appear in SMILES notation. This is part of a sample that, as a whole, favours compounds with a hit. Of some 83,000 tested, about 20% had one in any assay.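 Single-concentration screen, 48 h exposure, 96-well plates. Endpoint: percent growth. Below 10 = active.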 Unmarked numbers belong to inactive results. Calls of active or inactive are those of the source.

Holding throughout (test): NCI-60 one-dose screen, 48 h (100 = growth as untreated, 0 = no growth, -100 = all killed)
The test system of one assay is T-47D breast. The following applies: 10 µM.
For the next assay, the system named is BT-549 breast. The following applies: 10 µM unless noted.
The test system of a further assay is MDA-MB-435 melanoma. The following applies: 10 µM unless noted.
Another assay relates to SW-620 colon. The following applies: 10 µM unless noted.
A further assay deals with MCF7 breast. The following applies: 10 µM unless noted.
Another assay relates to HCT-116 colon. The following applies: 10 µM unless noted.
The subject of another assay is HCC-2998 colon. The following applies: 10 µM unless noted.
In another assay the test system is KM12 colon. The following applies: 10 µM unless noted.

In the case of `COc1ccc(S(=O)(=O)ON=C2C=C(C)C(=O)C(C)=C2)cc1`, the growth was 40.3% in the assay with T-47D breast; 97.7% in the assay with BT-549 breast; 18.1% in the assay with MDA-MB-435 melanoma; 60.7% in the assay on SW-620 colon; 64% in the assay on MCF7 breast; 44.9% in the assay with HCT-116 colon. The growth is 112% in the assay on HCC-2998 colon and 97.6% in the assay with KM12 colon.

`CN1CCc2c(c3ccccc3c3ccccc23)C1`: the growth was 55.5% with T-47D breast; 94.7% with BT-549 breast; 51.4% in the assay with MDA-MB-435 melanoma; 28.7% in the assay on SW-620 colon; 26.4% in the assay with MCF7 breast; 16.9% in the assay with HCT-116 colon. In addition, the growth in the assay with HCC-2998 colon was 70%; in the assay with KM12 colon, 39.1%.

As for `COc1cc(/C=C2\C(=O)Nc3ccccc32)cc(OC)c1O`, the growth in the assay on T-47D breast was 49.6%; in the assay on BT-549 breast it was 74.8%; in the assay on MDA-MB-435 melanoma, -25.3% (active); in the assay with SW-620 colon, 31.5%; in the assay on MCF7 breast, 30.8%; with HCT-116 colon it was 46.4%. Besides, the results for the growth in the assay with HCC-2998 colon and in the assay on KM12 colon were 78.8% and 32.2%, respectively.

As to `FC(F)(F)c1ccc2c(c1)n1cnnc1c1nncn21`, the growth is 102% in the assay with T-47D breast; 103% in the assay on BT-549 breast; 112% with MDA-MB-435 melanoma; 108% with SW-620 colon; 98.2% in the assay with MCF7 breast; 105% with HCT-116 colon. Moreover, the results for the growth with HCC-2998 colon and in the assay with KM12 colon were 108% and 110%, respectively.

On to `COc1nc2c(cc1S(=O)(=O)c1ccccc1)CCc1c-2cnn1-c1ccccc1Cl`, for which the growth is 26.5% with T-47D breast; 51.8% with BT-549 breast; 65.7% in the assay on MDA-MB-435 melanoma; 79.1% in the assay on SW-620 colon; 42.2% in the assay on MCF7 breast; 48.4% in the assay on HCT-116 colon. Besides, the growth is 77.7% with HCC-2998 colon and 49.7% in the assay on KM12 colon.

Turning to `N#Cc1c(O)c2c(c(O)c1C#N)C(=O)c1ccccc1C2=O`, the growth was 23.2% in the assay with T-47D breast; 69.1% with BT-549 breast; -91.2% (active) with MDA-MB-435 melanoma; 8.21% (active) in the assay on SW-620 colon; 46.2% in the assay with MCF7 breast; 1.88% (active) with HCT-116 colon. Besides, the growth in the assay on HCC-2998 colon is 34.5%; in the assay on KM12 colon it was 73.4%.

Consider `CC(C)(C)[Si](C)(C)OC1[C@@H](COC(=O)NC(=O)CCl)O[C@@H](n2cnc3c(N)ncnc32)[C@H]1O[Si](C)(C)C(C)(C)C` (stereo partly specified), for which the growth with T-47D breast was 76.3%; in the assay on BT-549 breast, -17.9% (active); with MDA-MB-435 melanoma it was -28.2% (active); with SW-620 colon it was -21.8% (active); with MCF7 breast, 10.6%; with HCT-116 colon, 11.2%. The growth was 56% in the assay with HCC-2998 colon and 19.9% with KM12 colon.

`Clc1ccc(C2=NN(c3ccccc3)[C@H](c3cn(-c4ccccc4)nc3-c3ccccc3)C2)cc1`: the growth in the assay with T-47D breast is 112%; in the assay with BT-549 breast, 112%; in the assay with MDA-MB-435 melanoma, 99.8%; in the assay with SW-620 colon, 107%; in the assay with MCF7 breast it was 97.5%; in the assay with HCT-116 colon, 90%. Besides, the growth was 103% in the assay on HCC-2998 colon and 104% with KM12 colon.

In the case of `COc1ccc(-c2nc3sc(C)cn3c2/C=C/C(=O)c2cc(OC)c(OC)c(OC)c2)cc1`, the growth in the assay on T-47D breast is 50.3%; in the assay with BT-549 breast, 59.9%; in the assay on MDA-MB-435 melanoma it was 20.9%; with SW-620 colon, 64.3%; in the assay with MCF7 breast, 46.7%; in the assay with HCT-116 colon, 42.1%. Further, the growth in the assay on HCC-2998 colon is 69.3%; in the assay with KM12 colon, 29.3%.

As to `O=C1NC(=O)C(CSc2ccccc2)(c2ccccc2)N1` (stereo unspecified), the growth is 93.4% with T-47D breast; 100% with BT-549 breast; 112% in the assay on MDA-MB-435 melanoma; 106% in the assay with SW-620 colon; 101% with MCF7 breast; 102% in the assay with HCT-116 colon. Besides, the growth is 96.4% in the assay with HCC-2998 colon and 113% with KM12 colon.

On to `Cc1cc(Cl)c2c(Cl)ccc(Cl)c2n1`, for which the growth with T-47D breast is 103%; in the assay on BT-549 breast it was 100%; in the assay with MDA-MB-435 melanoma, 102%; in the assay with SW-620 colon, 114%; in the assay on MCF7 breast, 99.3%; with HCT-116 colon, 100%. Further, the growth in the assay with HCC-2998 colon is 116%; in the assay on KM12 colon it was 108%.

Regarding `CC(=O)OC[C@]1(C)C=C2C(=O)[C@](C)(O)C3(CC3)C(C)=C2[C@H]1OC(C)=O`, the growth is 73.6% with T-47D breast; 72.6% in the assay on BT-549 breast; 95.4% in the assay on MDA-MB-435 melanoma; 88.2% in the assay on SW-620 colon; 57.1% in the assay on MCF7 breast; 62.3% in the assay on HCT-116 colon. Further, the growth with HCC-2998 colon is 81.8%; in the assay on KM12 colon it was 78.4%.

With `O=[N+]([O-])c1ccc2nc(N/N=C/c3ccc(O)cc3)sc2c1`, the growth with T-47D breast was 35.1%; with BT-549 breast it was 28.6%; in the assay with MDA-MB-435 melanoma it was 47.7%; in the assay with SW-620 colon, 63.7%; in the assay with MCF7 breast, 57.9%; with HCT-116 colon, 23.3%. The growth with KM12 colon is 33.4%.

`COc1cccc(OC(=O)c2ccccc2)c1OC(=O)c1ccccc1`: the growth was 80.2% in the assay on T-47D breast; 83.4% in the assay with BT-549 breast; -16.4% (active) with MDA-MB-435 melanoma; 40.1% in the assay on SW-620 colon; 47.4% in the assay on MCF7 breast; 51.3% with HCT-116 colon. In the assay on KM12 colon, the growth is 45.2%.

`CSc1nnc(-c2sc3nnc(-c4ccccc4)c(-c4ccccc4)c3c2O)o1`: the growth in the assay on T-47D breast was 75%; in the assay with BT-549 breast it was 74.1%; with MDA-MB-435 melanoma it was 88.4%; with SW-620 colon, 92.5%; with MCF7 breast, 83.5%; with HCT-116 colon, 60.9%. The growth with KM12 colon was 72.9%.

Turning to `CC(C)NCC(O)COc1ccc(CCOCC2CC2)cc1` (stereo unspecified), the growth was 103% with T-47D breast; 116% in the assay with BT-549 breast; 103% with MDA-MB-435 melanoma; 102% in the assay on SW-620 colon; 107% in the assay on MCF7 breast; 106% in the assay on HCT-116 colon. The growth with KM12 colon is 113%.

`Cc1ccc2nc(NC(=O)CSC(=S)N3CCN(C)CC3)sc2c1`: the growth in the assay on T-47D breast was 105%; with BT-549 breast, 97.4%; with MDA-MB-435 melanoma, 101%; in the assay with SW-620 colon, 106%; in the assay on MCF7 breast it was 93%; in the assay with HCT-116 colon, 97.2%. For the same molecule, the growth in the assay on KM12 colon was 111%.

Source of the values: PubChem BioAssay (NCI).
